The values that follow come from PubChem BioAssay.

Assay [1] is described as follows: blockers of polyQ-driven CASP3 activation – cell-based (AID 1583). The conditions noted are these: polyglutamine-induced caspase-3 activation, cell assay; stronger effect = higher value;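 tested at 10 µM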.
A short description of assay [2]: restoration of touch response, mutant HTT neurons – whole organism, C. elegans mechanosensory neurons, N-terminal huntingtin (AID 1599). The conditions noted are these: C. elegans polyQ-huntingtin mechanosensory neurons, stronger effect = higher value.
A short description of assay [3]: glutamate transport activators, MN-1 cells, MN-1 cell line (AID 1612).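 Further: tested at 1 µM final; 0% = mean of DMSO vehicle wells on each plate; positive means more glutamate uptake than control and negative means less.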 The conditions noted are these: MN-1 motor neuron cells, stronger effect = higher value.
Assay [4] is described as follows: GFP-Q80 aggregate reduction, neuronal-like cells, cell-based, NGF-treated PC12, GFPQ80 (AID 1614).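 Further: lower means fewer inclusions and 0 means no inclusions at all.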 The conditions noted are these: PC12 NGF-treated GFP-polyQ80 inclusion reduction.
The nature of assay [5]: 75Q-TubH aggregate inhibition, S. cerevisiae, yeast (AID 1616). The conditions noted are these: S. cerevisiae 75Q-TubH polyglutamine aggregation suppression; stronger effect = higher value.
The nature of assay [6]: compounds altering circadian rhythm period length – cell-based, LOPAC library, luminescence reporter (AID 2774).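 Further: values are relative to mean of DMSO wells on each plate.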 The conditions noted are these: circadian reporter cells, at 7 µM, actives lie on both sides.
For assay [7], the system named is Hepatitis C virus NS3 helicase. The assay can be described thus: blockers of NS3h binding to ssDNA – biochemical, fluorescence polarization, LOPAC1280 library, primary screen (AID 687035; in the data active means inhibition above about 37%). The conditions noted are these: Purified HCV NS3 helicase, Cy5-dT15 ssDNA binding fluorescence polarization; stronger effect = higher value; concentration not given here. On the technique in general: Fluorescence polarisation rises when a labelled molecule tumbles more slowly, as on binding a larger partner.

The nature of assay [8]: compounds altering Cy5-DNA-NS3h complex signal – biochemical, LOPAC1280, artefact control for HCV NS3 helicase inhibitor project (AID 687037). The conditions noted are these: Cy5-DNA-NS3h complex fluorescence interference counterscreen. (In general: A counterscreen serves to expose hits that act by an unwanted route or on another target.)
Assay [9] is described as follows: modulation of C. elegans fzo-1 (AID 1259413).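 Further: fzo-1 mutant C. elegans worms in liquid wells.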 The conditions noted are these: C. elegans fzo-1 modulator screen, mean read-out; stronger effect = higher value.
Assay [10] deals with Aerobactin synthetase IucA (Klebsiella pneumoniae, hypervirulent). Kind of assay: biochemical IucA inhibition screen of LOPAC library by absorbance (AID 1346212).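 Further: 100% = no compound wells and 0% = no enzyme wells.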 The conditions noted are these: IucA enzyme assay, absorbance (OD) readout; stronger effect = lower value;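 tested at 8 µM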.
A short description of assay [11]: blockers of cellular phospholipid synthesis – cell-based, LOPAC library, screen 4, primary screen (AID 1347384). The conditions noted are these: animal cells, phospholipid biosynthesis inhibition screen; at 10 µM.
The next assay concerns F380Y. Kind of assay: BK channel mutant inhibitors and activators – cell-based, U2OS BacMam, thallium flux, beta subunits, selectivity assay, profiling panel (AID 1259406;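 active means thallium flux through the channel raised or lowered by more than 3 SD from vehicle-only wells, actives on both sides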;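 further: initial slope of Thallos dye fluorescence rise after thallium is added; log ratio against the mean of 0.3% DMSO vehicle wells on the same plate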). The conditions noted are these: U2OS BacMam BK variants, at 30 µM.
In another assay the test system is F380Y/beta1. The assay is described as above. The conditions noted are these: U2OS BacMam BK variants, at 30 µM.
For the next assay, the system named is F380Y/beta2Delta. Described as above. The conditions noted are these: U2OS BacMam BK variants, at 30 µM.
The test system of a further assay is R275C. The description is as above. The conditions noted are these: U2OS BacMam BK variants, at 30 µM.
For a further assay, the system named is R275C/beta1. Described as above. The conditions noted are these: U2OS BacMam BK variants, at 30 µM.
For a further assay, the system named is R275C/beta2Delta. The assay is described as above. The conditions noted are these: U2OS BacMam BK variants, at 30 µM.
A further assay has as its system R275C/Slo1WT/beta2. The assay is described as above. The conditions noted are these: U2OS BacMam BK variants, at 30 µM.
The nature of assay [12]: compounds altering viability of human ES cells (AID 493140).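 Further: cells exposed to compounds for four days before counting.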 The conditions noted are these: human embryonic stem cell survival screen; stronger effect = higher value.
For assay [13], the target named is ATP-dependent translocase ABCB1 (Homo sapiens) (UniProt P08183). Kind of assay: P-glycoprotein substrate transport blockade – cell-based (AID 377; in the data active means fluorescence slope change above about 50%). The conditions noted are these: MDR1-expressing cells, fluorescent substrate accumulation slope; stronger effect = higher value; concentration not given here.
ATP-dependent translocase ABCB1 (Homo sapiens), sequence (P08183 whole entry, looked up): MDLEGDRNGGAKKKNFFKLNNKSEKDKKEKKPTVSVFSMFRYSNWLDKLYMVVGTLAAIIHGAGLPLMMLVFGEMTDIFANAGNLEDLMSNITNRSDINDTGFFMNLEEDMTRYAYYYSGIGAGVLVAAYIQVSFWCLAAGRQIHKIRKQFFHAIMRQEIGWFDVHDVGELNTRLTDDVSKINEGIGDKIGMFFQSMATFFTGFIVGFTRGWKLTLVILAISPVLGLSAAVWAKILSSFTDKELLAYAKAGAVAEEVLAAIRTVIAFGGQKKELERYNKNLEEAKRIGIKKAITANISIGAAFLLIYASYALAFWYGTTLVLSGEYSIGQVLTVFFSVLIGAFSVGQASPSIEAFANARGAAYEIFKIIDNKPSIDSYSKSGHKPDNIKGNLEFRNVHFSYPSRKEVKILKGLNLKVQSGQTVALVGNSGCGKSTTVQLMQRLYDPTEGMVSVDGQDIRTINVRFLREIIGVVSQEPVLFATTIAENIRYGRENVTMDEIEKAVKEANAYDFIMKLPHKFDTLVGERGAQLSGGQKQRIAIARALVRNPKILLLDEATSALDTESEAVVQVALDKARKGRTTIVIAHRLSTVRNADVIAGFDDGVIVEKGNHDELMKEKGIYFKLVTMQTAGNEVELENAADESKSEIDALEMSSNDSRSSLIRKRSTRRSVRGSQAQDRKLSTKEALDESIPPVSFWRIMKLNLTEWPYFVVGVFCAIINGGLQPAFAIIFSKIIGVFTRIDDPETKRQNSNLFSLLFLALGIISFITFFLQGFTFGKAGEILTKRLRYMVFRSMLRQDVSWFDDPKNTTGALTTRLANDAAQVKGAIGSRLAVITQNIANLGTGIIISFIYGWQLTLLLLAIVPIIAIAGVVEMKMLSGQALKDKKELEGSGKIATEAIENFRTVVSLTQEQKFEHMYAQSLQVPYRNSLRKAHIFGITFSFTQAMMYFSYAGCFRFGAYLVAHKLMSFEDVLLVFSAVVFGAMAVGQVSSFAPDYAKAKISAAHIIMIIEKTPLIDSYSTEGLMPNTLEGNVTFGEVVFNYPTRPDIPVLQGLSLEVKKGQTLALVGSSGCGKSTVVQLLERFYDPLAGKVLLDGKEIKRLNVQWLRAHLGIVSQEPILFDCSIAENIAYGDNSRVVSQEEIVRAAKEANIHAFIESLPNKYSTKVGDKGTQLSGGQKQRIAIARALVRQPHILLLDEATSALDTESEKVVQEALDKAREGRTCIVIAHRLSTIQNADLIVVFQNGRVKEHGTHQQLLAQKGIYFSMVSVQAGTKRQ

Where “and” joins values, the source holds several entries; their conditions need not be identical. Equal values may be shown once. Inconclusive results are not listed. For part of these data: Results with a measured potency or affinity are listed apart. Calls of active or inactive are those of the source. Unless noted, how the calls were made is not given here.

Regarding `O=P1(N(CCCl)CCCl)NCCCO1` (stereo not given), the inhibition – broadly, the drop in the measured response relative to a control, in per cent – in [1] was -14.8%; in [7] it was -3% (inactive). Besides, in assay [2], the rescue above control was -5.6. Moreover, the glutamate uptake change in assay [3] was -7.13%. Besides, the inclusion score in assay [4] was determined as 2. This compound also displayed an aggregation suppression score in assay [5] of 1.14. In addition, the period change in assay [6] is 0.185 h (inactive). The fluorescence ratio (interference) in [8] was 1 (inactive). Also, the mean signal in assay [9] was 262 (inactive). Further, the remaining activity (usually the signal under treatment as a percentage of the control signal) in assay [10] is 112% (inactive). For the same compound, the call in assay [11] was inactive. Besides, the log fold change Tl+ flux in the assay on F380Y is -0.0772 (inactive); with F380Y/beta1 it was -0.00569 (inactive); with F380Y/beta2Delta it was -0.037 (inactive); in the assay with R275C, -0.0233 (inactive); in the assay on R275C/beta1, 0.00892 (inactive); with R275C/beta2Delta, -0.0421 (inactive). Besides, the log fold change Tl+ flux in the assay on R275C/Slo1WT/beta2 is 0.011 (inactive).
Turning to `COC(=O)C1=CCCN(C)C1`, the inhibition is 15.1% in assay [1] and 0% (inactive) in assay [7]. In [2], this compound gave a rescue above control of 4.32. For the same compound, the glutamate uptake change in [3] came to 13.8%. This compound also displayed an inclusion score in assay [4] of 2. The compound also displayed an aggregation suppression score in [5] of 1.35. Moreover, the period change in assay [6] was -0.175 h (inactive). The survival in assay [12] is 7.67 (inactive). Moreover, in assay [8], the fluorescence ratio (interference) is 1 (inactive). Further, the remaining activity in [10] was 111% (inactive). Further, the outcome in assay [11] was inactive.
On to `CCCC(C)(COC(N)=O)COC(=O)NC(C)C` (stereo not given), for which, in [13], the fluorescence slope change was 52.8% (active). In addition, the inhibition in assay [1] is 17.5%; in [7], -1% (inactive). The rescue above control in assay [2] was found to be 0.33. The glutamate uptake change in [3] is 3.53%. The compound also registered an inclusion score in assay [4] of 2. In assay [5], this compound showed an aggregation suppression score of 1.4. Also, the period change in assay [6] was 0.065 h (inactive). Moreover, the survival in assay [12] was 11.2 (inactive). In addition, the fluorescence ratio (interference) in [8] was 1 (inactive). For the same compound, the mean signal in assay [9] is 258 (inactive). In assay [10], the remaining activity is 106% (inactive). The log fold change Tl+ flux in the assay on F380Y was 0.0133 (inactive); in the assay on F380Y/beta1 it was 0.0587 (inactive); with F380Y/beta2Delta it was -0.0375 (inactive); with R275C, 0.0157 (inactive); in the assay with R275C/beta1, 0.044 (inactive); in the assay on R275C/beta2Delta, 0.0245 (inactive). Moreover, the log fold change Tl+ flux in the assay with R275C/Slo1WT/beta2 is 0.0148 (inactive).
As to `CC(C)N(CCC(C(N)=O)(c1ccccc1)c1ccccn1)C(C)C` (stereo not given), the fluorescence slope change in assay [13] was 52.1% (active). The inhibition in [1] is -16.9%; in assay [7], 0% (inactive) and -1% (inactive). Besides, the rescue above control in assay [2] is -8.3. In [3], the glutamate uptake change is 24.3%. The compound also gave an inclusion score in assay [4] of 2. In addition, the aggregation suppression score in assay [5] was found to be 1.38. Further, the period change in assay [6] is 0.265 hour (inactive) and -0.11 hour (inactive). In [12], the survival is 11.6 (inactive). The fluorescence ratio (interference) in assay [8] is 1 (inactive). Further, the mean signal in assay [9] is 254 (inactive). For the same compound, the remaining activity in assay [10] is 98.9% (inactive) and 93.2% (inactive). Further, the result in assay [11] was inactive. For the same compound, the log fold change Tl+ flux in the assay on F380Y was -0.0248 (inactive); in the assay on F380Y/beta1 it was 0.0372 (inactive); with F380Y/beta2Delta, 0.00612 (inactive); with R275C it was 0.00817 (inactive); in the assay with R275C/beta1, -0.022 (inactive); with R275C/beta2Delta, -0.0143 (inactive). Further, in the assay with R275C/Slo1WT/beta2, the log fold change Tl+ flux is 0.00641 (inactive).
As for `C[C@@H]1C[C@@H]([C@H](O)CC2CC(=O)NC(=O)C2)C(=O)[C@@H](C)C1`, in assay [13], the fluorescence slope change was 14.9% (inactive). Besides, the inhibition in [1] was found to be 22.7%. Besides, in assay [2], the rescue above control is -0.63. In addition, the glutamate uptake change in [3] is -43.8%. The compound further yielded an aggregation suppression score in [5] of 0.0281. Moreover, in assay [12], the survival was 0.417 (inactive).
Consider `Clc1ccc(CO/N=C(\Cn2ccnc2)c2ccc(Cl)cc2Cl)c(Cl)c1`, for which the mean signal in assay [9] is 187 (inactive).
